Source: the supplement of paper PMC10849652
Of roughly 7,900 targets only a part is listed; those with a hit were picked by preference. About 0.6% of all pairs of compound and target were hits. Unmarked numbers belong to inactive results.

Assays:
Assay in all cases: log2 fold change, soluble protein after heating vs DMSO (PISA); higher = thermal stabilisation; K562 cells, 10 uM, 30 min; active = over 0.2 and 3.5 SD of the protein, either way, in both replicates (recomputed)
[1] = compound: CC1=C(C=C(C=C1)NC(=O)C2=CC(=CC=C2)C(C)(C)C#N)NC3=CC4=C(C=C3)N=CN(C4=O)C
Outline: (§1)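 Soluble protein was quantified by TMTpro 16plex LC-MS/MS after channel sums were equalised. It was obtained as the supernatant after 21,000xg for 90 min from pooled aliquots of K562 cells (2×10^6 cells/mL, 10 μM compound, 30 min) heated for 3 min across 48°C-58°C and extracted in PBS with 0.5% NP-40 at 4°C. Thermal stability values are relative to control samples and come from duplicates. They are given as log2 fold changes.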

[2] = compound: CC1=C(C=C(C=C1)NC(=O)C2=CC(=CC=C2)N(C)C)NC(=O)C3=CC=C(C=C3)O
Outline: as §1

[3] = compound: CC1=CC=C(C=C1)SC2=C3C=C(SC3=CN=C2)C(=O)N
Outline: as §1

[4] = compound: CC1=NC(=CC=C1)C2=C(N=C(N2)C(C)(C)C)C3=CC4=NC=CN=C4C=C3
Outline: as §1

Nexturastat A = compound: CCCCN(Cc1ccc(C(=O)NO)cc1)C(=O)Nc1ccccc1 [Nexturastat A]
Outline: as §1

vemurafenib = compound: CCCS(=O)(=O)Nc1ccc(F)c(C(=O)c2c[nH]c3ncc(-c4ccc(Cl)cc4)cc23)c1F [vemurafenib]
Outline: as §1

[5] = compound: CCCS(=O)(=O)Nc1ccc(F)c(C(=O)c2c[nH]c3ncc(Cl)cc23)c1F
Outline: as §1

[6] = compound: CCCc1cc(C)[nH]c(=O)c1CNC(=O)c1cc(-c2ccnc(N3CCN(C)CC3)c2)cc2c1cnn2C(C)C
Outline: as §1

givinostat = compound: CCN(CC)Cc1ccc2cc(COC(=O)Nc3ccc(C(=O)NO)cc3)ccc2c1 [givinostat]
Outline: as §1

barasertib = compound: CCN(CCCOc1ccc2c(Nc3cc(CC(=O)Nc4cccc(F)c4)[nH]n3)ncnc2c1)CCOP(=O)(O)O [barasertib]
Outline: as §1

Sequence of UniProt O60231 (O60231 whole entry, looked up): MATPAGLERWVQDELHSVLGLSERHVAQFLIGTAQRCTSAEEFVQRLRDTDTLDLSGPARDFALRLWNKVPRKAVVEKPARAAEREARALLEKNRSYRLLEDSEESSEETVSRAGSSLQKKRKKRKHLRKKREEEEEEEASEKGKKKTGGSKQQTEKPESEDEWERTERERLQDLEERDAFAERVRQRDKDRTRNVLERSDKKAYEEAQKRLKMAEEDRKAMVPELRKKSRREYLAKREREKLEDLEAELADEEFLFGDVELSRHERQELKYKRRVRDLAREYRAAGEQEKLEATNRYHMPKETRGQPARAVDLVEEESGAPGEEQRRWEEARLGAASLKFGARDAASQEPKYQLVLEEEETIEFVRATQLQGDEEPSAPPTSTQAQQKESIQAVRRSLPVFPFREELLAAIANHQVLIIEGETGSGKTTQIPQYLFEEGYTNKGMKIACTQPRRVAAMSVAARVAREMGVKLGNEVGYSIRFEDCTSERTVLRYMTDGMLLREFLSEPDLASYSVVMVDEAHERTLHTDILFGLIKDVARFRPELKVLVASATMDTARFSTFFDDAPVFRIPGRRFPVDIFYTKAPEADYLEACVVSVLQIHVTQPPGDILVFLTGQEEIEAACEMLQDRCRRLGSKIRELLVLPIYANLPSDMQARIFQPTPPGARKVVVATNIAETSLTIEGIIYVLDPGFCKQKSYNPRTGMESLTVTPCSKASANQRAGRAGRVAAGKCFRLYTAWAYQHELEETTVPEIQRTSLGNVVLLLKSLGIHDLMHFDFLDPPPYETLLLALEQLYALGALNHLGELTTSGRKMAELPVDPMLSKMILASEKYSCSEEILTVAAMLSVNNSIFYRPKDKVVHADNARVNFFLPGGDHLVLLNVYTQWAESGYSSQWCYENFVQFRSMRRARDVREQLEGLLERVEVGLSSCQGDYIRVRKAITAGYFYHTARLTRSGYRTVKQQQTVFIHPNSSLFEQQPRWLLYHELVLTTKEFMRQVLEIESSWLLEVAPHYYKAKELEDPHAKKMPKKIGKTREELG
Sequence of UniProt O76075 (O76075 whole entry, looked up): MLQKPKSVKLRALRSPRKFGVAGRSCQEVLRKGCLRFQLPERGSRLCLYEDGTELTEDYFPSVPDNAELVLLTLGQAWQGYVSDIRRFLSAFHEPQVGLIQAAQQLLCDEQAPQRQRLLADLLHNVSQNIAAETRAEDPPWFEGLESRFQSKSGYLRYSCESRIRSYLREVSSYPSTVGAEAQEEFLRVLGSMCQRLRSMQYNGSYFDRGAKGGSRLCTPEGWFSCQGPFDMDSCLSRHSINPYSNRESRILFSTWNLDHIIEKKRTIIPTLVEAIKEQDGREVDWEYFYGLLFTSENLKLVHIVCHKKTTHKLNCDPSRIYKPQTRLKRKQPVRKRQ
Sequence of UniProt P17844 (P17844 whole entry, looked up): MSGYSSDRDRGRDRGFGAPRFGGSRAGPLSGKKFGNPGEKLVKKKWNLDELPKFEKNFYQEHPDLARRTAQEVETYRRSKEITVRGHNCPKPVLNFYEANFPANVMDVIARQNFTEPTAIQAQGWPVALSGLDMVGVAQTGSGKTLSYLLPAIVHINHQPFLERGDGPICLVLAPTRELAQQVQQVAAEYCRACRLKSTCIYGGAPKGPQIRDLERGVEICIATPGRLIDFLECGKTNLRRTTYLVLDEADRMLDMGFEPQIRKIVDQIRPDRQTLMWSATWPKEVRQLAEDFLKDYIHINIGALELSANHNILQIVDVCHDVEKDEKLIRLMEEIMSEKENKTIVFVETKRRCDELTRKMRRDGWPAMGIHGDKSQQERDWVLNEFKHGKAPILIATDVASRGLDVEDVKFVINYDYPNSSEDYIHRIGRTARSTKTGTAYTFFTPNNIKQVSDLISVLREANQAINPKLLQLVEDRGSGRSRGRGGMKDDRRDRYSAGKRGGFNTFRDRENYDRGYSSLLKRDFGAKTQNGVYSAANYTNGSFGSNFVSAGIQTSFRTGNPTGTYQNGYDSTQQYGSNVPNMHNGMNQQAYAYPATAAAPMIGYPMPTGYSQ
Sequence of UniProt Q13948 (Q13948 whole entry, looked up): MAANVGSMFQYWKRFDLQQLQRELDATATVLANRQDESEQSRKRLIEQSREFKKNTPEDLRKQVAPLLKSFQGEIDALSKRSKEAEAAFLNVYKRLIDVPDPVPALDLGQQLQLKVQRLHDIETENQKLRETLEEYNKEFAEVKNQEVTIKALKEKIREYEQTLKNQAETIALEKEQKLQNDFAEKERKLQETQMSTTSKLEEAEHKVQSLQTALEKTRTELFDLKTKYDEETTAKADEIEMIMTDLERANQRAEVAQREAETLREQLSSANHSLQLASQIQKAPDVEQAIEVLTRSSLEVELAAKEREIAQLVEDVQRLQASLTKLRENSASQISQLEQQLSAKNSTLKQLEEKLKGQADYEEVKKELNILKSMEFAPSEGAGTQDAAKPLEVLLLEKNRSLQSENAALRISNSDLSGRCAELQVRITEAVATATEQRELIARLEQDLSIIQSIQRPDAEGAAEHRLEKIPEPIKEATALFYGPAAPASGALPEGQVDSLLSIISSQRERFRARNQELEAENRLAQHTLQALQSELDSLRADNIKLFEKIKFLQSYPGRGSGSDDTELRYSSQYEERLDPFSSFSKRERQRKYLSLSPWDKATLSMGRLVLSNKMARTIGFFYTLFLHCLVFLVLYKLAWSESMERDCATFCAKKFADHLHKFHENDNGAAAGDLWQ
Sequence of UniProt Q9BV94 (Q9BV94 whole entry, looked up): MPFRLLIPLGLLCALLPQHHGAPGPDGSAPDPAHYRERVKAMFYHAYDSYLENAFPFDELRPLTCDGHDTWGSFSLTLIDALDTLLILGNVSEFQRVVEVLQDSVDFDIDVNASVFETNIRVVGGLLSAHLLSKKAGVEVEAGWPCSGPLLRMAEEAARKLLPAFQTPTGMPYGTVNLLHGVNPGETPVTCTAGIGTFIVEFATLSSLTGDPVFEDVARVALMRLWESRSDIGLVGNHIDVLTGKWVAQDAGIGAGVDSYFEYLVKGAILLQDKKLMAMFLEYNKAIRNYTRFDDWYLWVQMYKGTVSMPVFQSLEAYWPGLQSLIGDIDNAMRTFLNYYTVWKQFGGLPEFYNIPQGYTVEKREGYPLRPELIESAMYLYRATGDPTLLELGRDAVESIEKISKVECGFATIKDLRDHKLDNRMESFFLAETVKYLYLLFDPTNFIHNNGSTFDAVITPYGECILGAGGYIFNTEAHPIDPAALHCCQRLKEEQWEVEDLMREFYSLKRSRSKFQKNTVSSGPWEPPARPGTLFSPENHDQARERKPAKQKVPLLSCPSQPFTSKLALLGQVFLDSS
Sequence of UniProt O75911 (O75911 whole entry, looked up): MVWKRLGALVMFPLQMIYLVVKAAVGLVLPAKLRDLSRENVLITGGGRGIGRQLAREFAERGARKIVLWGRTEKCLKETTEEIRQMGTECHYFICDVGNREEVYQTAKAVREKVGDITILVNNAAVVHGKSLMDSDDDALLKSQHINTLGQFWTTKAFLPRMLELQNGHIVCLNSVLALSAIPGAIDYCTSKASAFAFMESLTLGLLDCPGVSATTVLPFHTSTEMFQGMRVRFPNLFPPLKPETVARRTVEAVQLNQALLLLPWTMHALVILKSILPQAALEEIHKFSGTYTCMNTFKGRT
Sequence of UniProt Q9NSI2 (Q9NSI2 whole entry, looked up): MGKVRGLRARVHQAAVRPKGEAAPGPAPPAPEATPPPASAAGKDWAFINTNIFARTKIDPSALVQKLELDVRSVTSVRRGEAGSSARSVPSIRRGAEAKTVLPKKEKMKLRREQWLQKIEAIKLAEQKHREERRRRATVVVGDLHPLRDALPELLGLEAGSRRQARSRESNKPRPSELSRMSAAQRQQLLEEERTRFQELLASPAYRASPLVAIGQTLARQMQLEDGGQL
Sequence of UniProt Q9BW60 (Q9BW60 whole entry, looked up): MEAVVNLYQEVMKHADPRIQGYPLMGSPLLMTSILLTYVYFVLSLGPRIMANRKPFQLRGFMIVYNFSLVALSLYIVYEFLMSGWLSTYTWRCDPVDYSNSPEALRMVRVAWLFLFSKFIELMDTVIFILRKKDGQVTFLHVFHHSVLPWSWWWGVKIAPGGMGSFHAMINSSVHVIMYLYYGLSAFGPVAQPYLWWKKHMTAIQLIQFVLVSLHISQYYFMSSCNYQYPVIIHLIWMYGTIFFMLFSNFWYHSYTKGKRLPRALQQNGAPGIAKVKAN
Sequence of UniProt Q9C073 (Q9C073 whole entry, looked up): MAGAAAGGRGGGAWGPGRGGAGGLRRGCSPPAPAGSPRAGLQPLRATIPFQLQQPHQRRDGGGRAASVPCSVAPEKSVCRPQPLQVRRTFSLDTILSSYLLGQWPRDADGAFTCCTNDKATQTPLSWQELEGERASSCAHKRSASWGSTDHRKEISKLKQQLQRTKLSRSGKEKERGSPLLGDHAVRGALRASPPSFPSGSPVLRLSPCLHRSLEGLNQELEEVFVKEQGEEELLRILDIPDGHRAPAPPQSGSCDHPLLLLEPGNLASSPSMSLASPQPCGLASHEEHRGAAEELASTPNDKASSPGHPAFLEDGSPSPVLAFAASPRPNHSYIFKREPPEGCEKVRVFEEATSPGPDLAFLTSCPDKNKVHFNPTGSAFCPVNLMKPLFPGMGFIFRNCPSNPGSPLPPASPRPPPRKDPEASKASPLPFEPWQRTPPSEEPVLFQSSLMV
Sequence of UniProt Q96DA6 (Q96DA6 whole entry, looked up): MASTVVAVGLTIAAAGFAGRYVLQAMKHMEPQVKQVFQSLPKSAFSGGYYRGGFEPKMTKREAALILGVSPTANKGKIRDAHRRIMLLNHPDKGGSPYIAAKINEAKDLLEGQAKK
Sequence of UniProt P13498 (P13498 whole entry, looked up): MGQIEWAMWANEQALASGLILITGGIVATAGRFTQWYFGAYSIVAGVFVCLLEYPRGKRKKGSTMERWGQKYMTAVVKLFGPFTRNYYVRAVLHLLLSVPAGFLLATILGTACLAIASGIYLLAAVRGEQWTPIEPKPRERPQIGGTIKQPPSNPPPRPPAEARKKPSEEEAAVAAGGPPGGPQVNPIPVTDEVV

Target	log2 fold change [1]	log2 fold change [2]	log2 fold change [3]	log2 fold change [4]	log2 fold change (Nexturastat A)	log2 fold change (vemurafenib)	log2 fold change [5]	log2 fold change [6]	log2 fold change (givinostat)	log2 fold change (barasertib)
EEF1AKNMT (UniProt Q8N6R0)	0.078	-0.037	0.031	0.026	-0.026	0.084	0.062	0.075	0.04	0.076
ELOVL1 (UniProt Q9BW60)	-0.035	-0.065	0.064	0.044	0.03	-0.032	0.116	-0.063	0.067	0.028
EDC4 (UniProt Q6P2E9)	0.004	-0.048	-0.022	-0.035	0.022	0.035	0.03	0.029	0.031	0.057
DHFR (UniProt P00374)	-0.069	0.003	-0.086	-0.074	0.232	0.044	0.001	0.17	0.162	0.068
ERCC2 (UniProt P18074)	-0.024	0.014	-0.005	-0.038	0.035	0.166	0.036	0.021	0.095	-0.007
CTSL (UniProt P07711)	-0.083	0.014	-0.049	0.013	0.085	-0.023	-0.05	0.033	0.121	0.092
FAM83D (UniProt Q9H4H8)	0.008	-0.029	0.028	0.018	0.102	0.041	0.097	0.016	0.103	0.128
DTWD2 (UniProt Q8NBA8)	0.019	-0.025	0.197	-0.048	0.009	-0.079	0.043	-0.006	-0.139	0.056
FAM207A (UniProt Q9NSI2)	-0.086	0.11	-0.006	0.024	-0.047	0.038	-0.006	0.44	0.148	-0.036
EIF4E2 (UniProt O60573)	-0.089	-0.006	0.061	0.089	0.097	0.126	0.069	0	0.031	0.083
DHX40 (UniProt Q8IX18)	0.105	-0.047	0.02	-0.027	0.12	0	0.043	0.025	0.087	-0.002
ESS2 (UniProt Q96DF8)	-0.085	0.091	-0.024	-0.018	0.032	-0.01	-0.013	-0.075	-0.01	-0.025
EIF4A1 (UniProt P60842)	0.106	-0.017	0.061	0.049	-0.115	0.055	0.089	0.151	0.06	0.026
EMD (UniProt P50402)	-0.056	0.011	-0.076	-0.04	0.059	-0.015	0.021	-0.092	0.002	0.002
EXOC6 (UniProt Q8TAG9)	-0.054	-0.028	0.104	0.032	0.133	0.104	0.022	0.009	0.075	-0.018
DDX5 (UniProt P17844)	0.136	-0.131	0.036	0.112	0.033	0.142	0.174	0.036	0.178	0.122
CTSV (UniProt O60911)	0	0.019	0	-0.017	-0.043	-0.021	-0.006	-0.062	0.194	0.032
DDX39A (UniProt O00148)	-0.018	-0.016	0.02	0.027	0.015	0.004	0.017	0.074	0.076	0.035
FAF2 (UniProt Q96CS3)	0.015	-0.021	0.008	-0.016	0.009	0.038	0.008	-0.039	0.036	0.021
FAM117A (UniProt Q9C073)	0.036	0.013	-0.007	-0.034	0.004	-0.023	-0.004	-0.001	0.109	0.053

Target	log2 fold change [1]	log2 fold change [2]	log2 fold change [3]	log2 fold change [4]	log2 fold change (Nexturastat A)	log2 fold change (vemurafenib)	log2 fold change [5]	log2 fold change [6]	log2 fold change (givinostat)	log2 fold change (barasertib)
EPHX2 (UniProt P34913)	0.112	0.129	0.031	-0.017	0.193	-0.012	-0.025	-0.075	-0.014	-0.029
EFL1 (UniProt Q7Z2Z2)	-0.025	0.004	0.016	0.012	-0.11	0.04	0.036	0.008	0.004	0.05
DHX16 (UniProt O60231)	-0.014	-0.018	0.024	0.036	-0.002	0.017	0.059	-0.011	0.017	0.032
FAM160B1 (UniProt Q5W0V3)	0.033	0.128	-0.019	0.051	-0.023	0.149	0.034	0.014	0.016	0.109
EEF1G isoform 2 (UniProt P26641)	0.035	-0.015	0.014	0.049	-0.062	0.07	0.101	0.095	-0.013	0.037
ESYT1 isoform 2 (UniProt Q9BSJ8)	0.117	-0.052	-0.007	0.003	0.045	0.01	0.048	0.148	0.116	0.046
DNAJC24 (UniProt Q6P3W2)	-0.024	0.368	0.104	0.008	-0.208	0.008	-0.034	0.027	0.07	0.008
CWC27 (UniProt Q6UX04)	-0.001	-0.035	0.002	0.021	-0.029	0.128	0.112	0.009	0.082	0.073
EED, A0A5F9ZI63	0.005	-0.067	-0.012	-0.019	0.013	-0.02	0.025	-0.204 (active)	0.082	-0.038
DBR1 (UniProt Q9UK59)	-0.005	0.028	0.007	0.049	-0.007	0.024	0.037	-0.033	-0.16	-0.022
DHCR24 (UniProt Q15392)	0.248	0.01	-0.003	-0.043	0.004	-0.114	-0.012	0.434	1.21 (active)	0.088
DNAJB1 (UniProt P25685)	0.015	-0.045	-0.003	0.086	-0.03	0.009	0.028	-0.051	0.024	0.024
DIP2A (UniProt Q14689)	0.032	-0.013	-0.007	0.07	-0.119	0.05	-0.009	0.336	-0.05	0.118
CUX1 isoform 3 (UniProt P39880)	-0.039	0.016	0	-0.001	-0.013	0.043	0.025	0.065	0.002	0.013
DTWD1 (UniProt Q8N5C7)	0.05	-0.042	0.023	0.081	-0.072	0.115	-0.013	0.036	-0.172	-0.027
DHRS3 (UniProt O75911)	0.075	-0.037	0.019	0.027	-0.037	-0.078	-0.04	-0.035	-0.051	-0.048
EIF3J (UniProt O75822)	0.01	-0.026	-0.005	0.039	-0.068	0.05	-0.022	0.004	0.011	0.046
CYP51A1 (UniProt Q16850)	0.063	-0.036	-0.098	-0.133	0.024	0.029	-0.015	0.07	0.007	0.01
DDB1 (UniProt Q16531)	-0.012	0.011	0.006	0	-0.036	-0.012	-0.003	-0.027	0	-0.01
DNAAF2 (UniProt Q9NVR5)	-0.037	-0.043	-0.046	-0.038	-0.034	0.043	-0.038	-0.065	0	-0.009

Target	log2 fold change [1]	log2 fold change [2]	log2 fold change [3]	log2 fold change [4]	log2 fold change (Nexturastat A)	log2 fold change (vemurafenib)	log2 fold change [5]	log2 fold change [6]	log2 fold change (givinostat)	log2 fold change (barasertib)
CTSB (UniProt P07858)	-0.035	-0.069	0.022	0.029	-0.059	-0.041	-0.008	-0.025	-0.007	0.015
DUS2 (UniProt Q9NX74)	-0.028	-0.022	-0.022	0.04	-0.015	-0.004	0.099	0.039	0.062	-0.062
DFFB (UniProt O76075)	-0.023	-0.013	0.013	0.019	-0.04	0.055	0	-0.109	-0.059	0.034
DIAPH1 (UniProt O60610)	0.018	-0.05	0.025	-0.049	0.19	0.041	0.062	0.08	0.051	0.077
DNAJC19 (UniProt Q96DA6)	-0.02	0.001	0.043	0.069	-0.121	0.003	0.035	-0.013	0.005	0.007
CUX1 isoform 2 (UniProt Q13948)	-0.07	0.007	-0.003	-0.031	0.051	0.074	0.077	-0.011	-0.049	0.038
DNM2 (UniProt P50570)	-0.016	-0.043	0.009	0.024	-0.057	0.016	0.033	-0.007	0.036	0.054
DHX36 (UniProt Q9H2U1)	0.015	0	-0.034	-0.033	0.111	0.012	0.02	-0.005	-0.031	-0.064
CUTA isoform 2 (UniProt O60888)	-0.121	-0.011	0.013	0.044	0.169	0	0.044	0.16	-0.044	0.015
DCAF13 (UniProt Q9NV06)	-0.038	0.007	-0.123	-0.067	0.205	-0.117	-0.062	0.089	0.017	-0.084
CYBA (UniProt P13498)	-0.017	0.025	0.041	-0.02	-0.033	0	0.008	-0.028	0.007	-0.033
EHD2 (UniProt Q9NZN4)	-0.037	-0.026	-0.007	0.059	0.003	0.029	0.007	-0.024	0.024	0.03
DCTN1 isoform 4 (UniProt Q14203)	0.022	-0.017	0.015	-0.039	0.116	-0.015	0.019	0.102	0.104	0.033
CTU1 (UniProt Q7Z7A3)	0.011	-0.023	0.061	0.059	-0.022	0.065	0.034	-0.035	0.043	0
EIF2S3 (UniProt P41091)	0.02	0	-0.006	-0.032	0.102	-0.029	0.007	0.05	0.028	-0.033
EDEM2 (UniProt Q9BV94)	-0.064	-0.001	-0.084	-0.204	0.036	-0.032	-0.149	0.095	0.013	0.21
EEF1A1 (UniProt P68104)	-0.069	-0.068	0	0.052	0.086	0.031	0.022	0.089	-0.044	0.052
DPP8 (UniProt Q6V1X1)	-0.109	-0.026	-0.031	0.021	0.082	-0.056	-0.05	-0.176	-0.026	0.014
EIF2AK1 (UniProt Q9BQI3)	-0.027	-0.007	0.079	-0.019	-0.087	0.005	0.044	0.179	-0.051	-0.017
DBN1 isoform 3 (UniProt Q16643)	-0.079	0.045	0.016	-0.002	0.104	0.075	0.032	-0.062	-0.026	-0.038
